The values that follow come from PubChem BioAssay (NCATS).

Holding throughout (assay): qHTS profiling for inhibitors of Plasmodium falciparum proliferation (AID 504749); note: nearly all actives have a fitted effect of over 60% in size
Conditions in all cases: P. falciparum in erythrocytes, SYBR Green DNA, 72 h; series mostly up to 28.7 µM
(In general: qHTS replaces the single test concentration by a dilution series.)

The subject of one test is ATS189. The essentials: (§1)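 SYBR Green fluorescence (ex 485 nm, em 535 nm) reports parasite DNA after 72 h compound exposure of infected red cells at 0.3% parasitemia, 2.5% hematocrit; signal normalized to 0.29 uM artemisinin and vehicle wells.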
A further test has as its system CP185. In a few lines: as §1
In a further test the test system is CP191. In a few lines: as §1
For the next test, the system named is CP192. The essentials:
as §1

The subject of a further test is CP201. The essentials:
as §1

The subject of a further test is CP237. The essentials: as §1
For the next test, the system named is CP238. The essentials: as §1
In another test the test system is CP247. In a few lines: as §1
For another test, the system named is CP262. The essentials:
as §1

Another test concerns CP265. The essentials:
as §1

The test system of another test is CP268. In a few lines: as §1
Another test relates to CP286. The essentials: as §1
In a further test the test system is CP305. The essentials:
as §1

Another test has as its system CP335. The essentials: as §1
Another test has as its system DIV30. In a few lines:
as §1

In a further test the test system is Dd2. In a few lines:
as §1

The test system of the next test is HB3. In a few lines: as §1
In a further test the test system is P94_40. The essentials:
as §1

Another test has as its system TAB109. The essentials: as §1
A further test has as its system TAB113. In a few lines: as §1

Structures are written as SMILES. Inconclusive results are not listed. Active and inactive are the calls of the source. Calls come from the whole dose curve; as a rule, active = well fitted inhibition curve with a large enough effect; inconclusive = small, poorly fitted or top-dose-only effect; inactive = flat fitted curve, though single readings scatter.
Potency is the fitted concentration of half-maximal effect.

Take `CC(C)[C@@]1(NC(=O)[C@H]2CC3c4cccc5[nH]cc(c45)C[C@H]3N(C)C2)O[C@@]2(O)C3CCCN3C(=O)[C@@H](Cc3ccccc3)N2C1=O` (stereo not given in full): the Potency was 2.82 µM (active) in the test on ATS189; 10 µM (active) in the test with CP185; 5.01 µM (active) with CP191; 7.57 µM (active) in the test on CP192; 10.7 µM (active) in the test on CP201; 1.26 µM (active) in the test on CP237. The Potency is 3.98 µM (active) in the test with CP238; 8.91 µM (active) in the test on CP247; 12 µM (active) in the test with CP262; 4.47 µM (active) in the test on CP265; 10.7 µM (active) in the test on CP268; 3.98 µM (active) in the test with CP286. Further, the Potency with CP305 is 6.75 µM (active); with CP335, 3.79 µM (active); with DIV30, 1.51 µM (active); with Dd2, 2.82 µM (active); in the test with HB3 it was 2 µM (active); with P94_40 it was 2 µM (active). For the same molecule, the results for the Potency with TAB109 and in the test on TAB113 were 4.47 µM (active) and 3.55 µM (active), respectively.

As for `O=C(O)c1ccccc1-c1c2cc(Br)c(=O)cc-2oc2[c]([Hg])c(O)c(Br)cc12`, the Potency result with ATS189, in the test on CP185, in the test with CP191, in the test with CP192, in the test on CP201 and in the test on CP237 was “inactive” throughout. Further, the Potency entry in the test with CP238, in the test with CP247, in the test on CP262, in the test on CP265, in the test with CP268 and in the test with CP286 was “inactive” throughout. Moreover, the Potency entry with CP305, in the test on CP335, with DIV30, in the test with Dd2, with HB3 and in the test with P94_40 was “inactive” in each case. Also, the Potency result in the test with TAB109 and in the test on TAB113 was “inactive” in each case.

Regarding `CCN1C[C@]2(COC)[C@H](O)C[C@H](OC)[C@]34C1C([C@H](OC)[C@H]23)[C@]1(OC(C)=O)C2[C@@H](OC(=O)c3ccccc3)C(O)(C[C@H]24)[C@@H](OC)[C@@H]1O`, the Potency entry with ATS189, with CP185, in the test on CP191, with CP192, in the test on CP201 and in the test with CP237 was “inactive” each time. The Potency result with CP238, with CP247, in the test with CP262, in the test with CP265, in the test with CP268 and with CP286 was “inactive” throughout. Moreover, the Potency result in the test with CP305, in the test on CP335, with DIV30, in the test on Dd2, with HB3 and with P94_40 was “inactive” in each case. For the same molecule, the Potency result in the test with TAB109 and in the test with TAB113 was “inactive” in each case.
